# From PubChem BioAssay AID1159580 (chemical genetic matrix, 2015)
# The whole screen tested about 5,500 compounds, of which about 2,000 (36%) were called active. Not shown: some 18% with an inconclusive outcome. The list shows a part of the results. Values without a mark were called inactive. Cut-off read from the data, not from the text of the source: active = normalized growth mostly below about 0.91 (no sharp cut-off); inconclusive = no clear call, values can overlap the other calls; inactive = mostly above about 0.92.
# Assay: chemical genetic growth profiling, strain panel (AID 1159580);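 note: tested at 20 µM; growth read once vehicle control cultures reached saturation at 30 °C; 1 = growth at the plate median or of vehicle wells; lower values mean less growth of the strain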
# Conditions: S. cerevisiae deletion strains, growth OD
smiles,measurement,setting,value
CN[C@@H]1C[C@@H](c2ccc(Cl)c(Cl)c2)c2ccccc21,normalized growth,"locus YAL013W, strain DEP1, hits give low values",0.923
same,normalized growth,"locus YAL040C, strain CLN3, hits give low values",1.02
same,normalized growth,"locus YCL061C, strain MRC1 (second series), hits give low values",0.942
same,normalized growth,"locus YDR363W, strain ESC2, hits give low values",0.865 (active)
same,normalized growth,"locus YER002W, strain NOP16, hits give low values",1.06
same,normalized growth,"locus YJR075W, strain HOC1, hits give low values",0.958
same,normalized growth,"locus YNL153C, strain GIM3, hits give low values",0.663 (active)
same,normalized growth,"locus YNL175C, strain NOP13, hits give low values",1
same,normalized growth,"locus YNL197C, strain WHI3, hits give low values",1.01
same,normalized growth,"locus YNL224C, strain SQS1, hits give low values",1.07
same,normalized growth,"locus YNL322C, strain KRE1, hits give low values",0.738 (active)
same,normalized growth,"locus YOR083W, strain WHI5 (second series), hits give low values",0.826 (active)
same,normalized growth,"locus YPL055C, strain LGE1, hits give low values",0.927
CN[C@H]1CC[C@@H](c2ccc(Cl)c(Cl)c2)c2ccccc21,normalized growth,"locus YAL021C, strain ccr4, hits give low values",0.529 (active)
same,normalized growth,"locus YAL026C, strain drs2, hits give low values",0.0645 (active)
same,normalized growth,"locus YAL030W, strain snc1, hits give low values",0.985
same,normalized growth,"locus YBL061C, strain skt5, hits give low values",0.864 (active)
same,normalized growth,"locus YBR009C, strain hhf1, hits give low values",0.82 (active)
same,normalized growth,"locus YBR023C, strain chs3, hits give low values",0.858 (active)
same,normalized growth,"locus YBR171W, strain sec66, hits give low values",1.01
same,normalized growth,"locus YBR231C, strain swc5, hits give low values",0.89 (active)
same,normalized growth,"locus YBR279W, strain paf1, hits give low values",0.905 (active)
same,normalized growth,"locus YCL011C, strain gbp2, hits give low values",0.919
same,normalized growth,"locus YCL016C, strain dcc1, hits give low values",0.866 (active)
same,normalized growth,"locus YCL061C, strain MRC1, hits give low values",0.956
same,normalized growth,"locus YCL069W, strain vba3, hits give low values",0.968
same,normalized growth,"locus YCR088W, strain abp1, hits give low values",0.964
same,normalized growth,"locus YDL005C, strain med2, hits give low values",1.07
same,normalized growth,"locus YDL040C, strain nat1, hits give low values",1.02
same,normalized growth,"locus YDR001C, strain nth1, hits give low values",1.02
same,normalized growth,"locus YDR069C, strain doa4, hits give low values",0.639 (active)
same,normalized growth,"locus YDR137W, strain rgp1, hits give low values",1.29 [resistant] (active)
same,normalized growth,"locus YDR159W, strain sac3, hits give low values",1.05
same,normalized growth,"locus YDR195W, strain ref2",1.47 [resistant] (active)
same,normalized growth,"locus YDR297W, strain sur2, hits give low values",0.976
same,normalized growth,"locus YDR334W, strain swr1, hits give low values",1.04
same,normalized growth,"locus YDR335W, strain msn5, hits give low values",0.849 (active)
same,normalized growth,"locus YDR392W, strain spt3, hits give low values",0.939
same,normalized growth,"locus YEL003W, strain gim4, hits give low values",0.898 (active)
same,normalized growth,"locus YEL037C, strain rad23, hits give low values",0.953
same,normalized growth,"locus YEL061C, strain CIN8 (second series), hits give low values",1
same,normalized growth,"locus YER015W, strain faa2, hits give low values",0.634 (active)
same,normalized growth,"locus YER016W, strain bim1, hits give low values",0.986
same,normalized growth,"locus YER111C, strain swi4, hits give low values",1.01
same,normalized growth,"locus YER155C, strain BEM2 (second series), hits give low values",1.01
same,normalized growth,"locus YFR010W, strain ubp6, hits give low values",0.605 (active)
same,normalized growth,"locus YGL167C, strain pmr1, hits give low values",1.04
same,normalized growth,"locus YGL173C, strain kem1, hits give low values",0.799 (active)
same,normalized growth,"locus YGL227W, strain vid30, hits give low values",1.02
same,normalized growth,"locus YGL240W, strain doc1, hits give low values",1.06
same,normalized growth,"locus YGL253W, strain hxk2, hits give low values",0.859 (active)
same,normalized growth,"locus YHR013C, strain ard1, hits give low values",0.677 (active)
same,normalized growth,"locus YHR027C, strain rpn1, hits give low values",0.817 (active)
same,normalized growth,"locus YHR030C, strain SLT2, hits give low values",0.859
same,normalized growth,"locus YHR079C, strain IRE1, hits give low values",0.959
same,normalized growth,"locus YHR142W, strain chs7, hits give low values",0.77 (active)
same,normalized growth,"locus YJL092W, strain hpr5, hits give low values",0.945
same,normalized growth,"locus YJL095W, strain BCK1 (second series), hits give low values",0.0692 (active)
same,normalized growth,"locus YJL095W, strain BCK1, hits give low values",0.935
same,normalized growth,"locus YJL115W, strain asf1, hits give low values",1.03
same,normalized growth,"locus YJL129C, strain trk1, hits give low values",0.794 (active)
same,normalized growth,"locus YJL154C, strain vps35, hits give low values",1.02
same,normalized growth,"locus YJL164C, strain tpk1, hits give low values",0.855 (active)
same,normalized growth,"locus YJL166W, strain qcr8, hits give low values",0.862 (active)
same,normalized growth,"locus YJR066W, strain TOR1, hits give low values",0.929
same,normalized growth,"locus YKL160W, strain elf1, hits give low values",0.931
same,normalized growth,"locus YKR026C, strain gcn3, hits give low values",0.999
same,normalized growth,"locus YKR091W, strain srl3, hits give low values",1.02
same,normalized growth,"locus YLL001W, strain dnm1, hits give low values",0.929
same,normalized growth,"locus YLL026W, hits give low values",0.942
same,normalized growth,"locus YLL041C, strain sdh2, hits give low values",1.01
same,normalized growth,"locus YLR027C, strain aat2, hits give low values",0.921 (active)
same,normalized growth,"locus YLR113W, strain HOG1, hits give low values",0.936
same,normalized growth,"locus YLR221C, strain rsa3, hits give low values",0.9 (active)
same,normalized growth,"locus YLR258W, strain gsy2, hits give low values",0.932
same,normalized growth,"locus YLR262C, strain YPT6 (second series), hits give low values",1.02
same,normalized growth,"locus YLR320W, strain mms22, hits give low values",0.805 (active)
same,normalized growth,"locus YLR342W, strain FKS1, hits give low values",0.647 (active)
same,normalized growth,"locus YLR357W, strain rsc2, hits give low values",1.17 [resistant] (active)
same,normalized growth,"locus YLR370C, strain arc18, hits give low values",0.703 (active)
same,normalized growth,"locus YLR384C, strain iki3, hits give low values",1.02
same,normalized growth,"locus YML120C, strain ndi1, hits give low values",0.983
same,normalized growth,"locus YMR058W, strain fet3, hits give low values",0.661 (active)
same,normalized growth,"locus YMR125W, strain sto1, hits give low values",0.943
same,normalized growth,"locus YMR129W, hits give low values",1.03
same,normalized growth,"locus YMR205C, strain PFK2, hits give low values",0.866 (active)
same,normalized growth,"locus YMR231W, strain pep5, hits give low values",0.0786 (active)
same,normalized growth,"locus YNL071W, strain lat1, hits give low values",0.847 (active)
same,normalized growth,"locus YNL183C, strain NPR1, hits give low values",0.954
same,normalized growth,"locus YNL209W, strain ssb2, hits give low values",0.846 (active)
same,normalized growth,"locus YNL248C, strain rpa49, hits give low values",0.935
same,normalized growth,"locus YNL322C, strain KRE1 (second series), hits give low values",1.08
same,normalized growth,"locus YNR049C, strain mso1, hits give low values",0.996
same,normalized growth,"locus YOR001W, strain rrp6, hits give low values",0.928
same,normalized growth,"locus YOR070C, strain gyp1, hits give low values",0.817 (active)
same,normalized growth,"locus YOR080W, strain dia2, hits give low values",0.982
same,normalized growth,"locus YOR083W, strain WHI5, hits give low values",0.824 (active)
same,normalized growth,"locus YOR106W, strain vam3, hits give low values",0.622 (active)
same,normalized growth,"locus YOR231W, strain MKK1, hits give low values",0.988
same,normalized growth,"locus YOR265W, strain rbl2, hits give low values",0.953
same,normalized growth,"locus YOR270C, strain vph1, hits give low values",0.348 (active)
same,normalized growth,"locus YOR290C, strain snf2, hits give low values",0.852 (active)
same,normalized growth,"locus YPL051W, strain arl3, hits give low values",0.776 (active)
same,normalized growth,"locus YPL078C, strain atp4, hits give low values",0.922
same,normalized growth,"locus YPL106C, strain sse1, hits give low values",1.03
same,normalized growth,"locus YPL240C, strain hsp82, hits give low values",1.01
same,normalized growth,"locus YPL256C, strain CLN2, hits give low values",0.969
